The values below come from PubChem BioAssay (NCI).

Some test systems named below: DU-145 prostate; K-562 leukemia; MALME-3M melanoma; MDA-MB-231 breast; RXF 393 renal; SF-268 CNS; SF-295 CNS; SF-539 CNS; UACC-257 melanoma; M14 melanoma; HCT-15 colon; HT29 colon; SNB-75 CNS; SNB-19 CNS; U251 CNS; PC-3 prostate; SK-MEL-5 melanoma; UACC-62 melanoma; LOX IMVI melanoma; SK-MEL-28 melanoma.
What all share (experiment): NCI-60 one-dose screen, 48 h (100 = growth as untreated, 0 = no growth, -100 = all killed)
Common to all, as to settings: 10 µM unless noted

Compounds without any hit were thinned out: in the full panel of roughly 83,000, 20% have a hit.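 Negative percent growth values reflect cell death: -40 means 40% of the cells present at the start died, and -100 means all died.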 A number with no mark means an inactive call. Active and inactive are the calls of the source. The calls were made as follows: active = growth percent below 10; inactive = the rest.

For `C=C1C(=O)O[C@H]2[C@H]1CC/C(COC(=O)C(=O)c1c[nH]c3ccccc13)=C\CC[C@@]1(C)O[C@@H]21`, the growth was -31.4% (active) with DU-145 prostate; -4.12% (active) in the assay on K-562 leukemia; -63.1% (active) with MALME-3M melanoma; -56.8% (active) with MDA-MB-231 breast; -89.1% (active) in the assay with RXF 393 renal; -46.3% (active) with SF-268 CNS. For the same compound, the growth with SF-295 CNS was 56.6%; with SF-539 CNS, -65.3% (active); with UACC-257 melanoma, -69.3% (active); with M14 melanoma, -57.2% (active); in the assay with HCT-15 colon it was -42.9% (active); in the assay with HT29 colon, -55.3% (active). Further, the growth with SNB-75 CNS is -55% (active); in the assay with SNB-19 CNS, 30.3%; with U251 CNS it was -82.3% (active); in the assay on PC-3 prostate, -66.8% (active); in the assay on SK-MEL-5 melanoma, -89.6% (active); in the assay with UACC-62 melanoma, -82.2% (active). Also, the growth with LOX IMVI melanoma is -81.1% (active); in the assay with SK-MEL-28 melanoma, -54% (active).
In the case of `CCCCN(CCCC)CC(C)(C)C(O)c1ccc(OC)c2ccccc12` (stereo not given), the growth was 69.2% with DU-145 prostate; 31.2% in the assay with K-562 leukemia; 47.3% in the assay on MALME-3M melanoma; 70.8% with MDA-MB-231 breast; 65% with RXF 393 renal; 85.3% in the assay on SF-268 CNS. Besides, the growth in the assay with SF-295 CNS is -7.15% (active); in the assay with SF-539 CNS it was 76.9%; with UACC-257 melanoma it was 60.2%; in the assay on M14 melanoma, 37%; in the assay on HCT-15 colon, 59.1%; with HT29 colon it was 9.09% (active). Besides, the growth in the assay on SNB-75 CNS is 101%; in the assay with SNB-19 CNS it was 76.3%; in the assay on U251 CNS, 50.3%; in the assay with PC-3 prostate, 29.5%; in the assay on SK-MEL-5 melanoma it was 50.7%; with UACC-62 melanoma it was 56.1%. Besides, the growth with LOX IMVI melanoma is 66.6%; in the assay with SK-MEL-28 melanoma, 85%.
As for `COc1cc2c(cc1-c1c(C)noc1C)ncc1nc(C3CCC(F)(F)CC3)n(C3CCC(OC(F)F)CC3)c12` (stereo not given), the growth is 73.3% with DU-145 prostate; 41.5% in the assay with K-562 leukemia; 48.2% in the assay with MALME-3M melanoma; 37.8% with MDA-MB-231 breast; 75.5% in the assay on RXF 393 renal; 72.7% in the assay with SF-268 CNS. The growth in the assay on SF-295 CNS is 68.1%; in the assay on SF-539 CNS, 61.8%; with UACC-257 melanoma, 38.8%; in the assay on M14 melanoma, 55.1%; in the assay with HCT-15 colon, 36.1%; in the assay on HT29 colon, 31.6%. The growth is 15.1% in the assay on SNB-75 CNS; 67.2% with SNB-19 CNS; 77.7% in the assay with U251 CNS; 41.8% in the assay on PC-3 prostate; 43.7% in the assay with SK-MEL-5 melanoma; 32% in the assay on UACC-62 melanoma. The growth in the assay on LOX IMVI melanoma was 35.2%; in the assay with SK-MEL-28 melanoma, 66.6%.
`COc1ccc(N=C(c2ccccc2)C2C(=O)c3ccccc3C2=O)cc1`: the growth with DU-145 prostate is 99.8%; in the assay on K-562 leukemia, 75.4%; in the assay with MALME-3M melanoma it was 103%; in the assay on MDA-MB-231 breast it was 103%; in the assay with RXF 393 renal, 72.1%; in the assay on SF-268 CNS it was 97.7%. The growth with SF-295 CNS is 67.2%; with SF-539 CNS it was 72.3%; in the assay on UACC-257 melanoma, 93.8%; in the assay with M14 melanoma, 92%; with HCT-15 colon, 67%; in the assay on HT29 colon, 79.5%. Moreover, the growth was 76.3% in the assay with SNB-75 CNS; 89.5% in the assay with SNB-19 CNS; 81.8% in the assay with U251 CNS; 32.3% in the assay on PC-3 prostate; 71.4% with SK-MEL-5 melanoma; 63% in the assay on UACC-62 melanoma. Also, the growth with LOX IMVI melanoma was 75.4%; with SK-MEL-28 melanoma, 74.1%.
As to `COc1cccc(C(=O)NCCNc2cc(-c3cn(-c4ccccc4)nc3-c3cccc(OC)c3)ccn2)c1`, the growth in the assay with DU-145 prostate is 64%; with K-562 leukemia, 32.4%; with MALME-3M melanoma, 81%; with MDA-MB-231 breast, 62.1%; in the assay on RXF 393 renal it was 74.2%; in the assay on SF-268 CNS, 68.9%. Moreover, the growth in the assay on SF-295 CNS is 58.3%; with SF-539 CNS it was 87.3%; with UACC-257 melanoma it was 46.9%; in the assay with M14 melanoma it was 51.3%; with HCT-15 colon, 41.8%; in the assay on HT29 colon, 22.6%. Besides, the growth is 74.5% with SNB-75 CNS; 78% with SNB-19 CNS; 48.4% in the assay with U251 CNS; 25.4% with PC-3 prostate; 39.3% in the assay on SK-MEL-5 melanoma; 55.1% in the assay with UACC-62 melanoma. The growth is 62.1% in the assay with LOX IMVI melanoma and 80.2% in the assay on SK-MEL-28 melanoma.
Turning to `O=C(Cc1ccc(F)c(F)c1)Nc1cc(C2(C(F)(F)F)CC2)nn1Cc1ccccc1`, the growth was 20.5% in the assay on DU-145 prostate; 13.3% in the assay on K-562 leukemia; -37.7% (active) with MALME-3M melanoma; -70.7% (active) with MDA-MB-231 breast; -26.9% (active) with RXF 393 renal; 9.11% (active) with SF-268 CNS. The growth was -1.31% (active) with SF-295 CNS; 16.3% in the assay on SF-539 CNS; -14.6% (active) in the assay with UACC-257 melanoma; 20.2% with M14 melanoma; 6.24% (active) with HCT-15 colon; 17.6% with HT29 colon. In addition, the growth with SNB-75 CNS is -14.9% (active); in the assay on SNB-19 CNS, 13.3%; in the assay on U251 CNS it was 4.6% (active); with PC-3 prostate it was -6.07% (active); in the assay on SK-MEL-5 melanoma, -80.8% (active); in the assay on UACC-62 melanoma, -10.3% (active). Also, the growth in the assay with LOX IMVI melanoma was 5.44% (active); in the assay on SK-MEL-28 melanoma, 18.6%.
In the case of `O=C1c2cccc(NCCN=Cc3cc([N+](=O)[O-])ccc3O)c2C(=O)c2c(NCCN=Cc3cc([N+](=O)[O-])ccc3O)cccc21`, the growth in the assay with DU-145 prostate was 67%; in the assay on K-562 leukemia, 28.6%; in the assay with MALME-3M melanoma it was 85.1%; with MDA-MB-231 breast, 58.9%; with RXF 393 renal it was 74.5%; in the assay on SF-268 CNS, 40%. In addition, the growth with SF-295 CNS was 73%; with SF-539 CNS, 70.8%; with UACC-257 melanoma, 104%; in the assay on M14 melanoma it was 102%; in the assay on HCT-15 colon, 82%; in the assay on HT29 colon, 37.1%. The growth with SNB-75 CNS was 65.9%; with SNB-19 CNS, 50.4%; in the assay with U251 CNS, 44.5%; with PC-3 prostate, 50%; with SK-MEL-5 melanoma, 92.1%; in the assay on UACC-62 melanoma, 90.2%. The growth in the assay on LOX IMVI melanoma is 58.6%; with SK-MEL-28 melanoma it was 102%.
For the compound `CCCCn1c(=O)c2c(nc(NCCc3ccc(O)c(O)c3)n2CCC)n(CCCC)c1=O`, the growth in the assay on DU-145 prostate was 74.8%; with K-562 leukemia, 37.7%; in the assay on MALME-3M melanoma it was 101%; with MDA-MB-231 breast, 58.6%; with RXF 393 renal it was 66.3%; in the assay on SF-268 CNS, 74.6%. Moreover, the growth in the assay with SF-295 CNS was 94.7%; in the assay on SF-539 CNS it was 87.7%; with UACC-257 melanoma, 89.6%; with M14 melanoma, 75.9%; with HCT-15 colon, 39.4%; in the assay with HT29 colon it was 70.9%. The growth is 68.8% in the assay with SNB-75 CNS; 92.3% in the assay on SNB-19 CNS; 77.2% in the assay with U251 CNS; 43.9% in the assay on PC-3 prostate; 83.1% in the assay with SK-MEL-5 melanoma; 86.2% in the assay on UACC-62 melanoma. For the same compound, the growth in the assay with LOX IMVI melanoma was 57.4%; in the assay on SK-MEL-28 melanoma, 86.9%.
